PubChem BioAssay (NCI)
The panel holds about 79,000 compounds, 15% with a hit somewhere; the sample as a whole holds those more often. Calls of active or inactive are those of the source. No stated cut-off is given here; in the data, active means growth inhibition above about 70%; inactive means the rest.

Legend:
[1] = NCI Yeast Anticancer Drug Screen. Data for the rad52 strain (AID 147);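 further: 0% = growth of vehicle-treated control cultures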; conditions: S. cerevisiae rad52 mutant growth inhibition, active compounds read high
Method in brief: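 Compounds are applied to a genetically defined yeast strain lacking normal DNA damage repair, and inhibition of growth is expressed relative to cultures given vehicle only.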

[2] = NCI Yeast Anticancer Drug Screen. Data for the wt1 strain (AID 149);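 further: 0% = growth of vehicle-treated wt1 cultures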; conditions: S. cerevisiae wt1 strain (SPY 50644) growth inhibition, active compounds read high
Method in brief: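 Growth inhibition read against vehicle controls after compound exposure of the wt1 yeast strain.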

[3] = NCI Yeast Anticancer Drug Screen. Data for the rad50EPP+ strain (AID 151);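 further: 0% = growth of vehicle-treated control cultures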; conditions: S. cerevisiae rad50 mutant strain, active compounds read high
Method in brief: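 Compounds were applied to the rad50EPP+ yeast strain, which bears a defined DNA repair alteration, and growth inhibition was determined relative to vehicle-treated cultures.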

[4] = NCI Yeast Anticancer Drug Screen. Data for the mgt1 strain (AID 153); conditions: S. cerevisiae mgt1 mutant growth inhibition, active compounds read high
Method in brief: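 Strain: mgt1 yeast, one of a set carrying defined DNA damage repair or cell cycle control alterations. Compound-treated growth compared with vehicle.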

[5] = NCI Yeast Anticancer Drug Screen. Data for the rad50 strain (AID 155);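 further: 0% = growth of vehicle-only cultures of the same strain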; conditions: S. cerevisiae rad50 strain growth inhibition, active compounds read high
Method in brief: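 Readout: growth inhibition relative to vehicle-treated cultures. Compound exposure was carried out in a genetically defined yeast strain deficient in DNA damage repair.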

[6] = NCI Yeast Anticancer Drug Screen. Data for the mec2-1 strain (AID 157); conditions: S. cerevisiae mec2-1 strain, active compounds read high
Method in brief: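 Strain: mec2-1 (DNA repair/cell cycle alteration). Compound exposure, then growth measured; inhibition expressed relative to vehicle.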

[7] = NCI Yeast Anticancer Drug Screen. Data for the sgs1 mgt1 strain (AID 161);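 further: 0% = growth of cultures given vehicle only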; conditions: S. cerevisiae sgs1 mgt1 strain, active compounds read high
Method in brief: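 Test agents were incubated with a DNA-repair-mutant yeast strain. Growth was then read and compared against vehicle-treated controls.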

[8] = NCI Yeast Anticancer Drug Screen. Data for the CLN2oe strain (AID 163);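 further: 0% = growth of vehicle-only control cultures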; conditions: S. cerevisiae CLN2oe strain, active compounds read high
Method in brief: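 Growth of a genetically modified yeast strain is measured after compound exposure and compared with cultures given vehicle alone.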

[9] = NCI Yeast Anticancer Drug Screen. Data for the cln2 rad14 strain (AID 165);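 further: 0% = growth equal to vehicle treated cultures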; conditions: S. cerevisiae cln2 rad14 strain, active compounds read high
Method in brief: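 Compounds are applied to the cln2 rad14 yeast strain, and growth is then compared with that of vehicle-treated cultures to give inhibition.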

[10] = NCI Yeast Anticancer Drug Screen. Data for the bub3 strain (AID 167); conditions: S. cerevisiae bub3 mutant strain, active compounds read high
Method in brief: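 Readout: yeast growth inhibition, expressed relative to vehicle-only wells. The test organism is a mutant strain from a panel with lesions in DNA repair or checkpoint genes.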

[11] = NCI Yeast Anticancer Drug Screen. Data for the wt2 strain (AID 169);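 further: 0% = growth of vehicle-treated yeast cultures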; conditions: S. cerevisiae wt2 strain growth inhibition, active compounds read high
Method in brief: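 This strain belongs to a panel of yeast strains with defined genetic alterations in DNA damage repair or cell cycle control. Compounds are applied, and growth inhibition is measured against vehicle-treated cultures.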

[12] = NCI Yeast Anticancer Drug Screen. Data for the mlh1 strain (AID 171);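 further: 0% = growth of vehicle-treated control cultures of the same strain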; conditions: S. cerevisiae mlh1 strain growth inhibition, active compounds read high
Method in brief: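 Growth of the mutant yeast strain after compound exposure, expressed as inhibition relative to vehicle-only controls.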

[13] = NCI Yeast Anticancer Drug Screen. Data for the sgs1 strain (AID 173);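 further: 0% = growth of vehicle-only control cultures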; conditions: S. cerevisiae sgs1 mutant, active compounds read high
Method in brief: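 Growth of a yeast strain bearing a defined genetic alteration is measured after compound treatment. Inhibition is expressed relative to vehicle-only controls.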

[14] = NCI Yeast Anticancer Drug Screen. Data for the rad18 strain (AID 177); conditions: S. cerevisiae rad18 mutant growth inhibition, active compounds read high
Method in brief: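 Growth of the mutant yeast strain after compound exposure, normalised to vehicle-only cultures.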

[15] = NCI Yeast Anticancer Drug Screen. Data for the mlh1 rad18 strain (AID 175); conditions: S. cerevisiae mlh1 rad18 strain growth inhibition, active compounds read high
Method in brief: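 Read-out is yeast growth inhibition, calculated against vehicle-only controls. The compound was applied to a strain engineered with DNA damage repair alterations.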

[16] = at 5.0 µM (retest, dose inferred, filed as 0.5)
[17] = at 50.0 µM (retest, dose inferred, filed as 5.0)

Measured: growth inhibition

C/C(=N/NC(=S)N1CCCCCC1)c1cccc(/C(C)=N\NC(=S)N2CCCCCC2)n1
inactive: [1]; at 1.2 µM 19% | [1]; at 3.7 µM 25% | [1]; at 11.0 µM 54% | [2]; at 1.2 µM 17% | [2]; at 3.7 µM 34% | [2]; at 11.0 µM 60% | [3]; at 1.2 µM 0% | [3]; at 3.7 µM -1% | [3]; at 11.0 µM -27% | [3]; at 33.0 µM -48% | [3]; at 100.0 µM -39% | [4]; at 1.2 µM 23% | [4]; at 3.7 µM 35% | [4]; at 11.0 µM 52% | [4]; at 100.0 µM 69% | [5]; at 1.2 µM 38% | [5]; at 3.7 µM 42% | [5]; [16] 42% | [5]; at 11.0 µM 62% | [6]; at 1.2 µM 22% | [6]; at 3.7 µM 31% | [6]; [16] 31% | [6]; at 11.0 µM 51% | [7]; [16] 43% | [8]; at 1.2 µM -4% | [8]; at 3.7 µM -4% | [8]; at 11.0 µM -6% | [8]; at 33.0 µM -5% | [8]; at 100.0 µM 23% | [9]; [16] 9% | [10]; at 1.2 µM -4% | [10]; at 3.7 µM -3% | [10]; [16] 58% | [10]; at 11.0 µM -4% | [10]; at 33.0 µM 7% | [10]; at 100.0 µM 15% | [11]; at 1.2 µM -1% | [11]; at 3.7 µM -6% | [11]; at 11.0 µM -1% | [11]; at 33.0 µM 8% | [11]; at 100.0 µM 32% | [12]; at 1.2 µM -2% | [12]; at 3.7 µM -9% | [12]; at 11.0 µM 51% | [13]; at 1.2 µM 21% | [13]; at 3.7 µM 15% | [13]; at 11.0 µM 41% | [13]; at 33.0 µM 66% | [14]; at 1.2 µM 10% | [14]; at 3.7 µM 26% | [14]; at 11.0 µM 46% | [14]; at 33.0 µM 67%
active: [1]; at 33.0 µM 73% | [1]; at 100.0 µM 71% | [2]; at 33.0 µM 82% | [2]; at 100.0 µM 81% | [4]; at 33.0 µM 80% | [5]; at 33.0 µM 79% | [5]; [17] 93% | [5]; at 50.0 µM 90.8% | [5]; at 100.0 µM 73% | [6]; at 33.0 µM 81% | [6]; [17] 92% | [6]; at 50.0 µM 91% | [6]; at 100.0 µM 83% | [7]; [17] 93% | [7]; at 50.0 µM 92.8% | [9]; [17] 91% | [9]; at 50.0 µM 93.2% | [10]; [17] 92% | [10]; at 50.0 µM 92% | [12]; at 33.0 µM 76% | [12]; at 100.0 µM 71% | [13]; at 100.0 µM 73% | [14]; at 100.0 µM 70%

CCC(C)COC(=O)c1ccc(N=Cc2ccc(C=Nc3ccc(C(=O)OCC(C)CC)cc3)cc2)cc1 (stereo not drawn)
active: [5]; [16] 96% | [5]; [17] 96% | [7]; [16] 98% | [7]; [17] 98% | [7]; at 50.0 µM 70.3%
inactive: [1]; at 1.2 µM -2% | [1]; at 3.7 µM -3% | [1]; at 11.0 µM 6% | [1]; at 33.0 µM 4% | [1]; at 100.0 µM 13% | [2]; at 1.2 µM -1% | [2]; at 3.7 µM -4% | [2]; at 11.0 µM -2% | [2]; at 33.0 µM -1% | [2]; at 100.0 µM 3% | [3]; at 1.2 µM 5% | [3]; at 3.7 µM 5% | [3]; at 11.0 µM 16% | [3]; at 33.0 µM 32% | [3]; at 100.0 µM 49% | [4]; at 1.2 µM 1% | [4]; at 3.7 µM 1% | [4]; at 11.0 µM -4% | [4]; at 33.0 µM -6% | [4]; at 100.0 µM 6% | [5]; at 1.2 µM -2% | [5]; at 3.7 µM -9% | [5]; at 11.0 µM -2% | [5]; at 33.0 µM 3% | [5]; at 50.0 µM 28.8% | [5]; at 100.0 µM 21% | [6]; at 1.2 µM -3% | [6]; at 3.7 µM -2% | [6]; [16] 13% | [6]; at 11.0 µM 3% | [6]; at 33.0 µM 4% | [6]; [17] 13% | [6]; at 50.0 µM 49.6% | [6]; at 100.0 µM 8% | [8]; at 1.2 µM 0% | [8]; at 3.7 µM 0% | [8]; at 11.0 µM 6% | [8]; at 33.0 µM -1% | [8]; at 100.0 µM 0% | [9]; [16] 12% | [9]; [17] 12% | [9]; at 50.0 µM 41% | [10]; at 1.2 µM 7% | [10]; at 3.7 µM 3% | [10]; [16] 3% | [10]; at 11.0 µM 6% | [10]; at 33.0 µM 10% | [10]; [17] 3% | [10]; at 50.0 µM 62.1% | [10]; at 100.0 µM 10% | [11]; at 1.2 µM 0% | [11]; at 3.7 µM -2% | [11]; at 11.0 µM 0% | [11]; at 33.0 µM 2% | [11]; at 100.0 µM 5% | [12]; at 1.2 µM 0% | [12]; at 3.7 µM 3% | [12]; at 11.0 µM 2% | [12]; at 33.0 µM 10% | [12]; at 100.0 µM 19% | [13]; at 1.2 µM -2% | [13]; at 3.7 µM -2% | [13]; at 11.0 µM 2% | [13]; at 33.0 µM 7% | [13]; at 100.0 µM 11% | [15]; [16] 50% | [15]; [17] 50% | [15]; at 50.0 µM 57.1% | [14]; at 1.2 µM -1% | [14]; at 3.7 µM -3% | [14]; at 11.0 µM 3% | [14]; at 33.0 µM 13% | [14]; at 100.0 µM 22%

O=C(Cc1csc2[n+]1C(=O)/C(=C/c1ccc(Cl)cc1)S2)Nc1ccccc1
active: [1]; at 100.0 µM 87% | [3]; at 100.0 µM 75% | [4]; at 100.0 µM 87% | [5]; [17] 98% | [5]; at 50.0 µM 98.5% | [5]; at 100.0 µM 78%
inactive: [1]; at 1.2 µM 15% | [1]; at 3.7 µM 4% | [1]; at 11.0 µM 20% | [1]; at 33.0 µM 49% | [2]; at 1.2 µM -84% | [2]; at 3.7 µM -1% | [2]; at 11.0 µM 0% | [2]; at 33.0 µM 16% | [2]; at 100.0 µM 60% | [3]; at 1.2 µM 2% | [3]; at 3.7 µM 8% | [3]; at 11.0 µM 34% | [3]; at 33.0 µM 65% | [4]; at 1.2 µM -1% | [4]; at 3.7 µM 1% | [4]; at 11.0 µM 7% | [4]; at 33.0 µM 54% | [5]; at 1.2 µM -2% | [5]; at 3.7 µM 1% | [5]; [16] 24% | [5]; at 11.0 µM 9% | [5]; at 33.0 µM 43% | [6]; at 1.2 µM -3% | [6]; at 3.7 µM 5%
